Source: PubChem BioAssay (The Scripps Research Institute Molecular Screening Center)
Rows were chosen to be rich in hits. Some 4.6% of all compounds tested hit in one or more screens of this group.
DAX1 inh-1 = inhibits human nuclear receptor DAX1; 340,000 compounds, 0.99% hits; HEK293 Gal4-DAX1 luciferase reporter, luminescence; inhibition, % at 6.75 µM;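 active means inhibition above the mean over all tested compounds plus 3 SD, cut at about 4.2% in these data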;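 further: 0% = DAX1-transfected cells with DMSO and 100% = empty-vector control cells with DMSO; inhibition shows as a rise in luminescence from relieved DAX1 repression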
Target sequence (P51843 207-470 limits assumed): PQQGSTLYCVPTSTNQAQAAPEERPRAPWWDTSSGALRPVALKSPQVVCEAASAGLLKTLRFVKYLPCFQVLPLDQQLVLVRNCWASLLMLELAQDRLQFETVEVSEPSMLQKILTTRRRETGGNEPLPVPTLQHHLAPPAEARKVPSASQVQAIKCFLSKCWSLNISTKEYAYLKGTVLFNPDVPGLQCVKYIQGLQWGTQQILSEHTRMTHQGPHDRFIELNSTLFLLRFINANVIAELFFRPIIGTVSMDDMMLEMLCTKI
DAX1 inh-2 = inhibitors of DAX1 repression of SF-1 activated StAR promoter; HEK293T StAR-luciferase reporter, SF-1/DAX-1 repression relief; inhibition, % at 6.8 µM; 370,000 compounds, 1.1% hits; AID 652010;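 active means inhibition above the mean over all tested compounds plus 3 SD, cut at about 3.6% in these data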;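 further: 0% = DAX-1 cells with DMSO and 100% = cells lacking DAX-1 with DMSO; higher inhibition means more luminescence from relief of DAX-1 repression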
hgDAF-12 ag = agonists of H. glycines DAF-12 nuclear receptor | HEK293 GAL4-hgDAF12 UAS-luciferase reporter, agonist luminescence; normalized to butyrate control | activation, % at 6.8 µM | 370,000 compounds, 1.8% hits;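 active means activation above a cutoff set at the mean of all screened compounds plus 3 SD, cut at about 10% in these data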;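 further: 0% = DMSO wells and 100% = sodium butyrate wells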
Wee1 degr inh = human Wee1 degradation inhibition, primary screen | P30291 | HeLa Luc-Wee1K328M stability, luciferase luminescence; 100% = proteasome inhibitor MG132 effect | reporter increase, % at 5 µM | 220,000 compounds, 1.2% hits;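 active means activation above the mean of all tested compounds plus 3 SD, set per screening run, cut at about 8.8% in these data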;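 further: cells exposed to compound for 20 h before luminescence read; 0% = DMSO alone and 100% = MG132 at 30 µM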
ssDAF-12 act = S. stercoralis DAF-12 activation, primary screen; HEK293 ssDAF-12/GRIP1 lit1-tk-luc reporter, luminescence; % of 3 µM dafachronic acid response; activation, % at 6.8 µM; 370,000 compounds, 1% hits; AID 652126;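 active means activation above the mean over all tested compounds plus 3 SD, cut at about 0.9% in these data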;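 further: 0% = DMSO-only wells and 100% = 3 µM delta7-dafachronic acid wells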
hcDAF-12 act = H. contortus DAF-12 activation, primary screen. activation, % at 6.8 µM. AID 652067. 370,000 compounds, 1.4% hits. HEK293 hcDAF-12 lit1-tk-luc reporter, luminescence; 0% DMSO, 100% Δ7-dafachronic acid;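 active means activation above the mean of all tested compounds plus 3 SD, cut at about 5.5% in these data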;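 further: 100% = response to 3 µM Δ7-dafachronic acid high control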
* hit, by the source's call; · = no result given.

SMILES | DAX1 inh-1 | DAX1 inh-2 | hgDAF-12 ag | Wee1 degr inh | ssDAF-12 act | hcDAF-12 act
CC(C)C[C@@H]1COc2cc(N3CCSCC3)ccc2S(=O)(=O)N1 | · | 2.3 | -0.2 | · | -0.9 | -1.1
Cc1nn(-c2nc3ccccc3[nH]2)c(N)c1-c1ccc(Cl)cc1 | 2.0 | · | · | 10.7* | · | ·
CCCCCCn1cc(CN2CC(N3CCN(CCN(C)C)CC3)CS2(=O)=O)nn1 (centres undefined) | · | 3.9* | -2.5 | · | -1.0 | -1.1
CCC(=O)NC(c1ccc(N(C)C)cc1)c1c(O)ccc2ccccc12 (centres undefined) | 0.2 | 0.3 | 1.5 | -1.0 | -0.5 | 6.3*
CCCSc1nc2c(cnn2-c2ccccc2)c(=O)n1N | 0.6 | 1.3 | 13.1* | 1.6 | -1.0 | 5.8*
N#Cc1c(Cl)cccc1-n1ccnc1 | 0.0 | 0.3 | 0.5 | 6.2 | -1.2 | -0.4
O=C(/C=C/c1ccccc1)NCC1(c2ccccc2)CCOCC1 | 5.0* | -0.3 | -1.1 | -1.3 | -1.1 | -0.1
CCN(CC)C(=O)c1sc2nc(-c3ccc(OC)cc3)cn2c1C | 1.4 | 3.6 | 13.0* | 2.7 | -0.6 | 1.9
O=C(Nc1ccc2c(c1)OCO2)c1cnn2cccnc12 | 1.9 | 3.3 | 10.0 | 0.0 | -1.2 | 5.7*
CCOC(=O)C1=CC[C@]2(C)c3c(c4ccccc4n3C)C(=O)C1N2C | 0.7 | 0.3 | 2.2 | · | -0.8 | 0.5
COc1nc(N2CCOCC2)nc(-n2cccc2)n1 | -0.5 | -0.8 | -3.7 | 9.2* | -1.4 | -1.5
NS(=O)(=O)c1cc2c(cc1C(F)(F)F)NC(Cc1ccccc1)NS2(=O)=O (centres undefined) | -0.4 | 0.2 | 1.1 | 10.5* | -0.8 | -1.0
CO[C@H]1CN(C)C(=O)c2ccc(NC(=O)C3CCC3)cc2OC[C@H](C)N(Cc2ccccn2)C[C@@H]1C | · | -0.1 | 0.2 | · | -0.7 | -2.1
CCN(CC)c1ccc(S(=O)(=O)N2CCOCC2)cc1NC(=O)Nc1ccccc1 | -1.1 | -1.8 | -0.9 | · | -1.3 | -0.5
COc1ccc(NC(=O)COC(=O)c2ccc(Cl)c(S(N)(=O)=O)c2)c([N+](=O)[O-])c1 | 5.0* | 1.6 | -4.5 | -2.0 | -1.3 | 0.4
Cc1ccc(CNC(=O)c2ccc(F)c(S(=O)(=O)N3CCOCC3)c2)cc1 | -1.5 | 0.3 | 1.1 | · | -0.8 | 2.5
CN(C)c1ccc(/C=C2/NC(=O)NC2=O)cc1 | 0.7 | 1.0 | 10.8* | 0.9 | -1.1 | 2.5
Nc1ncnc2c1ncn2[C@@H]1O[C@H](C(=O)N[C@H](CO)Cc2ccc(O)cc2)[C@@H](O)[C@H]1O | · | 0.4 | 0.8 | · | -0.7 | -0.2
O=C(c1ccccc1)c1cc(-c2ccccc2)on1 | 1.3 | 1.2 | 9.5 | 0.3 | -0.4 | 1.8
CCCC(=O)N1CCC1(C)C(=O)NS(=O)(=O)c1cccs1 (centres undefined) | · | -0.8 | -0.3 | · | -0.6 | 0.1
COc1ccc(/C=C/C(=O)Nc2cc(C)nn2-c2nc3ccccc3n2Cc2cccc([N+](=O)[O-])c2)cc1 | 2.4 | 1.6 | 3.5 | -0.8 | 1.0* | 4.2
COc1cccc2c1C(=O)c1c(O)c3c(c(O)c1C2=O)C[C@@](O)(C(=O)CO)C[C@@H]3O[C@H]1C[C@H](N)[C@H](O)[C@H](C)O1 | -2.7 | -5.9 | -6.7 | -3.2 | 2.2* | 5.4
COc1ccc(OC(=O)c2cnn(-c3ccccc3)c2C)cc1 | 1.9 | 2.5 | 12.8* | 1.6 | 0.5 | 2.6
CCOc1ccc(S(=O)(=O)N2CC(=O)Nc3ccccc32)cc1C#N | 4.3* | -0.1 | 1.6 | · | -0.7 | -0.7
CCn1c(SCC(=O)Nc2ccc(C(N)=O)cc2)nc2sc(C)c(C)c2c1=O | · | 0.5 | -1.2 | · | -0.9 | -1.8
SMILES | DAX1 inh-1 | DAX1 inh-2 | hgDAF-12 ag | Wee1 degr inh | ssDAF-12 act | hcDAF-12 act
COc1ccc(-c2cc3ccc(O)cc3oc2=O)cc1OC | 0.4 | 0.3 | 3.0 | · | -0.1 | 5.8*
O=C(CCC(=O)N1CCOc2ccccc21)NCCCN1CCCCC1 | -0.2 | 0.8 | 0.8 | · | -1.2 | -0.5
CCN(CC)S(=O)(=O)c1ccc(-c2csc(C)n2)cc1 | 6.5* | 0.5 | -1.3 | 0.2 | -0.9 | -1.4
COc1ccc(/C=N/NC(=O)CN(C2=NS(=O)(=O)c3ccccc32)c2ccccc2)cc1OC | -0.8 | 0.3 | -2.2 | 0.9 | -0.8 | -2.1
Cc1cccc(C)c1NC(=O)CNC(=O)Cc1c[nH]c2ccccc12 | 0.8 | 0.8 | 2.3 | · | 0.6 | 4.1
Cc1ccc(-c2cnco2)cc1 | 6.3* | 0.1 | -1.8 | -1.8 | -1.8 | 2.3
COc1ccc(/C=C(/NC(=O)c2cccc([N+](=O)[O-])c2)C(=O)O)cc1OC | 1.1 | -0.2 | -2.1 | 3.3 | -1.5 | -0.3
Clc1nccc(NCc2ccccc2)n1 | 1.8 | 0.1 | 2.3 | · | -1.9 | -2.8
CC(=O)C1=C(O)C(=O)N(CCc2c[nH]c3ccccc23)C1c1ccccc1 (centres undefined) | 3.7 | 0.1 | 4.8 | -1.2 | -0.6 | -0.7
COc1ccc(C2=NN(CN3C(=O)C(=O)c4ccccc43)C(c3ccc(OC)cc3)C2)cc1 (centres undefined) | -0.1 | 0.0 | 11.1* | 2.6 | -1.3 | 1.2
CNS(=O)(=O)c1cn(CC(=O)NCc2cccc(OC)c2)cc1S(=O)(=O)NC | 1.2 | -0.2 | -0.6 | · | -0.4 | 5.8*
Cc1c(C)n(Cc2ccc(-c3ccccc3C(=O)O)cc2)c2ccc(C(=O)N[C@@H](C)c3ccc([N+](=O)[O-])cc3)cc12 | · | -0.4 | 4.7 | · | -0.6 | -2.1
CC(Oc1ccccc1F)c1nnc(SCC(=O)N(c2ccccc2)C2CCS(=O)(=O)C2)o1 (centres undefined) | -0.5 | -2.0 | -1.2 | · | -1.2 | -0.1
CC1(C(=O)Nc2cccc(NS(C)(=O)=O)c2)CCN1CCc1ccccc1 (centres undefined) | · | -1.2 | -1.1 | · | -1.2 | -2.1
CN1CCC(=NOc2ccc([N+](=O)[O-])cc2)CC1 | 4.7* | 1.7 | 9.7 | -1.4 | -1.2 | 0.0
COCCN(CCOC)Cc1cc(=O)oc2ccc3ccccc3c12 | · | -1.4 | -1.5 | · | 0.2 | -0.4
CCn1cnc2cc(NCc3nc4ccccc4n3Cc3ccccc3)ccc21 | 1.1 | 0.2 | -2.2 | -0.2 | -1.9 | -0.7
CC(C)CCN1C(=O)COc2ccccc2C1c1nnnn1-c1ccc2c(c1)OCCO2 (centres undefined) | · | -0.2 | 1.5 | · | -1.0 | -2.0
Cc1cc(C(=O)OCc2nc3ccccc3s2)c(C)o1 | 0.9 | 0.4 | 7.0 | -2.2 | -1.3 | 4.1
CCC(C)N1CC23C=CC(O2)C(C(=O)OC)C3C1=O (centres undefined) | 6.7* | -0.1 | 3.5 | 0.5 | -1.5 | 1.3
O=C(COc1ccc(F)cc1Br)NCCCN1CCCC1=O | 0.2 | 2.6 | 0.3 | · | -1.4 | 0.1
O=C1NC(=S)N(C(=O)c2ccc(F)cc2)/C1=C/c1cccnc1 | · | -0.1 | 6.0 | -1.1 | -0.9 | -1.0
O=C(CN1CCN(Cc2ccccc2)CC1)NNC(=O)c1ccccc1 | -0.6 | -0.2 | -0.1 | · | -0.9 | -0.7
CCOc1cc(S(=O)(=O)NCC2OCCc3ccccc32)c(OCC)cc1-n1cnnn1 (centres undefined) | 4.6* | -0.4 | -0.2 | -2.5 | -1.4 | -0.4
COc1ccc(C)cc1S(=O)(=O)NCC(c1ccc2c(c1)OCO2)N1CCN(C)CC1 (centres undefined) | 0.7 | 3.7* | -1.7 | · | -0.5 | -0.9
